Screening data (PubChem)
D2 antag: D2 dopamine receptor (human) antagonism. P14416. HEK293 TREx D2 cells, calcium flux, dopamine EC80. 340,000 compounds, 2% hits. inhibition, % at 10 µM; in the data active means inhibition above about 30%; inactive means below that, where a call was filed; further: 0% is about no effect
Target sequence (P14416 whole entry, looked up): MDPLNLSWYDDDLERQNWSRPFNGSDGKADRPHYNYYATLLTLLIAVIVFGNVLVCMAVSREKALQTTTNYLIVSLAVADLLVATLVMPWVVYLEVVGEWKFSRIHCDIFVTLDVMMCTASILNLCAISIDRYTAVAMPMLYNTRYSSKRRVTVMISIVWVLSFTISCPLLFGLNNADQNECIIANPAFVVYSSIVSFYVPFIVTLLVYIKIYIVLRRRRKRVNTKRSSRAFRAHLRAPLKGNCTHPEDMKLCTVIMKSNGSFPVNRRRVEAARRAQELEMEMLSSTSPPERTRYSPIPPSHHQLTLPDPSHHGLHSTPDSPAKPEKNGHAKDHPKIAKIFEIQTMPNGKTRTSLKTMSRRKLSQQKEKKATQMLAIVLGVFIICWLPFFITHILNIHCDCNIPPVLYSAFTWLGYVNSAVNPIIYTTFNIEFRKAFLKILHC
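Antagonism is scored as inhibition of an EC80 dopamine-evoked calcium signal in a force-coupled, tetracycline-inducible HEK293 T-REx D2 line, with compound present 180 s before agonist.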
D2 PAM-1: human D2 receptor positive allosteric modulation; P14416; DiscoveRx D2 beta-arrestin cells, luminescence, 90 min; 100% = 57 uM dopamine signal; potentiation, % (test concentration not listed); 360,000 compounds, 0.23% hits; AID 624464; in the data active means potentiation above about 50%; inconclusive means mostly about 30% to 49%
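D2 cells co-treated with compound plus 50 nM dopamine (EC20) for 90 min at 37 deg C to detect potentiation. Beta-arrestin recruitment was read as enzyme-fragment luminescence after 1 h at ambient temperature. Full response was set by 57 uM dopamine.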
D2 ag-1: activates the human D2 dopamine receptor; P14416; HEK293 T-REx D2 cells, calcium flux agonist mode; activation, % at 2 µM; 340,000 compounds, 0.53% hits; AID 485358;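 active means activation over 3 SD above normal in the single-dose calcium agonist read, cut at about 30% in these data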; further: 0% is about no effect
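Tetracycline-induced HEK293 T-REx cells with force-coupled D2 receptor, plated overnight at 30 C, loaded with no-wash calcium dye. After a 10 s baseline, compound was pin-added and calcium flux read kinetically for 180 s; calcium rises flagged agonists.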
D2 PAM-2: positively modulates the human D2 dopamine receptor allosterically | P14416 | HEK293 T-REx D2, calcium flux, EC20 dopamine potentiation | potentiation, % at 10 µM | 340,000 compounds, 0.34% hits | AID 485347;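 active means potentiation over 3 SD above the plate norm, cut at about 30% in these data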; further: 0% is about no effect
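Calcium flux readout, no-wash dye, 1 read/s. Inducible HEK293 Trex D2 line, overnight 30 C. Compound alone 180 s (agonist flags), then EC20 dopamine, another 180 s to score potentiation.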
D2 ag-2: human D2 receptor agonism in beta-arrestin assay | P14416 | DiscoveRx PathHunter D2 beta-arrestin, luminescence, 90 min; 100% = 57 uM dopamine signal | activation, % (no concentration beside the values) | 360,000 compounds, 0.084% hits | AID 624465; in the data active means activation above about 40%; inconclusive means between about 15% and that limit
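Agonist mode: compounds alone added to overnight-plated D2 PathHunter cells for 90 min at 37 C, with 57 uM final dopamine (EC100) defining full response. Beta-arrestin recruitment detected by chemiluminescent reagent, read after 1 h at ambient temperature.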
Numbers without * were called inactive; u = inconclusive; x = no result shown. Compounds with a hit are over-represented: about 2.4% of the library has one in this group of screens.

SMILES	D2 antag	D2 PAM-1	D2 ag-1	D2 PAM-2	D2 ag-2
CCCCN(C/C=C/c1ccccc1OC)Cc1ccccc1	22	-34	2	-7	2
O=C(C[n+]1ccccc1)N/N=C/c1cc(Br)ccc1F	-7	-33	0	-19	-5
COc1ccc(/C=N/NS(=O)(=O)c2ccccc2)cc1OS(=O)(=O)c1ccc(C)cc1	32*	-22	0	3	-6
Cc1c(Cl)cccc1NC(=S)N1CCN(Cc2ccccc2)CC1	0	-21	0	7	-2
CN1CCN(CCC(=O)N2c3ccccc3Sc3ccc(C(F)(F)F)cc32)CC1	-17	-25	0	-18	-1
CC(NC(=O)c1ccccc1Cl)c1nnc(SCC(=O)Nc2ccc(C(=O)O)cc2)n1C (stereo unspecified)	30*	-3	-1	-2	0
CCN(CC)C(=O)CSc1nc2c(c(-c3cccnc3)c1C#N)CCCC2	8	-9	-1	-2	0
CCOc1ccccc1C(=O)NCC(=O)NNC(=O)c1cccs1	x	-6	x	x	7
COc1cc(/C=C/C(=O)OCC(=O)Nc2cc(S(=O)(=O)N3CCCC3)ccc2Cl)cc(OC)c1OC	x	-8	x	x	-2
O=C1c2cccnc2C(Nc2ccc(S(=O)(=O)N3CCCCC3)cc2)N1Cc1ccccc1 (stereo unspecified)	-22	3	0	33*	0
CCN1CCSc2ccc(C(=O)NCc3ccc(OC(C)C)cc3)cc21	60*	-12	2	-14	-4
O=C(NCc1ccccc1Cl)c1ccc2nc([C@@H]3O[C@H](CO)[C@@H](O)[C@H]3O)[nH]c2c1	x	1	x	x	1
Cc1cc(C(=O)OC(C)C(=O)Nc2nc(-c3ccccc3)cs2)c(C)o1 (stereo unspecified)	-8	3	-1	28	-1
CC1=C(C(=O)Nc2ccc(C(=O)NCCCN3CCCCC3C)cc2)SCCO1 (stereo unspecified)	x	-11	x	x	-5
CS(=O)(=O)Nc1ccc2[nH]c(=O)[nH]c2c1	-1	0	1	-2	0
Cc1sc2nc(CSCC(=O)N(C)CC(=O)Nc3ccc(F)cc3)[nH]c(=O)c2c1C	-9	-10	3	7	-2
CCOC(=O)c1c(C)oc2c1c1c(c3ccccc32)OCN(Cc2cccnc2)C1	-4	113*	0	1	u
COCCCNc1nc(NCc2ccc(C)cc2)c2cnn(C)c2n1	x	x	1	2	x
COc1ccccc1N1CCN(Cc2nc(N)nc(Nc3ccc(C)cc3)n2)CC1	89*	-42	26	-38	1
COc1ccc(N(CC(=O)N/N=C/c2ccc(C(=O)O)cc2)S(=O)(=O)c2ccc(NC(C)=O)cc2)cc1	56*	0	1	-7	2
CCOC(=O)c1c(NC(=O)COC(=O)c2ccc(O)cc2)sc(C(=O)N(C)C)c1C	-9	-5	0	36*	0
CC(C)C(=O)NNC(=O)CN1CCN(c2nc(-c3ccccc3)cs2)CC1	-1	-2	2	3	-3
COc1ccc(-c2sc(Nc3ccccc3)n[n+]2-c2ccc(F)cc2)cc1Br	-9	-10	2	-4	-5
Cc1ccc2cc(CN(CC3CCCO3)C(=S)NCc3ccco3)c(=O)[nH]c2c1C (stereo unspecified)	33*	-5	-1	5	-11
CC1(/[N+]([O-])=C/c2ccccc2F)CCCCC1=O (stereo unspecified)	-2	-9	0	2	1
SMILES	D2 antag	D2 PAM-1	D2 ag-1	D2 PAM-2	D2 ag-2
CCOC(=O)C1CCCN(C(=O)c2cn(CC)c3ccc(S(=O)(=O)N(C)C)cc3c2=O)C1 (stereo unspecified)	35*	0	2	-2	-2
CCOC(=O)N(C)c1c(CC)nc2c(OCc3ccc(Cl)cc3)cccn12	x	4	x	x	2
COc1cc(/C=C2/C(=N)N3C(SC)=NSC3=NC2=O)ccc1OC(=O)c1ccco1	-5	-8	0	-10	-7
CC(C)N1CCc2c(sc(NC(=O)c3ccc(S(=O)(=O)N(C)C4CCCCC4)cc3)c2C(N)=O)C1	x	x	2	8	x
COc1ccccc1S(=O)(=O)N(C)C[C@@H]1OCc2cnnn2CCCC(=O)N([C@H](C)CO)C[C@H]1C	x	-2	x	x	-9
COc1cccc(CN2CCC2(C)C(=O)Nc2cnc3ccccc3c2)c1F (stereo unspecified)	x	3	x	x	13
CCOC(=O)c1cc(C)[nH]c1C	-9	-10	0	9	-20
COc1ccccc1OCCC(=O)OCC(=O)Nc1ccc(Br)cc1F	41*	-15	2	-21	-3
CN(C)c1ccc(N/C=C/C(=O)c2ccco2)cc1	-4	55*	0	0	8
O=C(NCCCn1ccnc1)C(=O)NCC(c1ccco1)N1CCN(c2ccc(F)cc2)CC1 (stereo unspecified)	7	-11	4	1	3
O=C(NCc1ccc(Cl)cc1)C1CCCN(c2cnccn2)C1 (stereo unspecified)	36*	-11	-1	-4	-3
Cc1cccc(-c2noc(-c3cccnc3NCc3ccccc3Cl)n2)c1	x	x	-1	-23	x
O=C1NCCN1Cc1ccc(Cl)cc1	-13	-8	0	49*	1
CNC(=S)NC1CC2CCCC(C1)N2Cc1ccc(C)cc1 (stereo unspecified)	81*	-20	0	-25	-4
C=CCOc1ccccc1CN1CCC(CO)(CCOc2ccccc2)CC1	64*	-10	-1	-20	-1
O=C(Nc1ccc(N2CCOCC2)cc1)c1ccc(Br)o1	71*	-2	0	5	1
COCCn1c(=O)[nH]c2cc(C(=O)Nc3cccc(F)c3)ccc2c1=O	20	-7	40*	-18	3
O=C(COC(=O)c1ccc[n+]([O-])c1)Nc1cc([N+](=O)[O-])ccc1Cl	x	-4	x	x	0
Cn1c(CN2CCCC2)nc2cc(NS(=O)(=O)c3ccccc3)ccc21	67*	-30	-1	-25	-3
CC(=C/c1ccc(C(C)C)cc1)/C=N/NC(=O)c1ccncc1	36*	2	-5	4	4
O=C(Cn1cc(C(=O)C2CC2)c2ccccc21)Nc1ccc(Br)cc1	x	x	x	5	x
O=C(NC1CCN(Cc2ccccc2)CC1)C1COc2ccccc2O1 (stereo unspecified)	34*	-46	-2	-25	3
O=C(c1ccccc1)N(Cc1ccco1)C1CCS(=O)(=O)C1 (stereo unspecified)	37*	-9	4	2	-3
CCC(Cn1nnc2ccccc2c1=O)NC(=O)Nc1cccc(Cl)c1 (stereo unspecified)	x	x	-1	-10	x
CC(C)N1CC(COc2ccc(Br)cc2)OC1=O (stereo unspecified)	41*	-4	0	2	2
COc1ccc(/C=N/Nc2nnc(-c3ncc[nH]3)c3ccccc23)cc1	47*	-9	0	-20	0
COc1ccc(NC(=O)CN2C(=O)c3ccccc3S2(=O)=O)cc1OC	-14	2	0	33*	0
CCC(Sc1nc(N)c(NC(=O)c2ccc(Br)o2)c(=O)[nH]1)C(=O)O (stereo unspecified)	3	-2	1	-8	-3
